{"source": "PubChem BioAssay AID624354", "about": "(Sanford-Burnham Center for Chemical Genomics, 2012)", "note": "The whole screen tested about 360,000 compounds, of which about 3,800 (1.1%) were called active. The sample as a whole holds a higher share of actives than the screen did. Unmarked numbers belong to inactive results.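 The calls were made as follows: active = compounds causing at least 50% loss of cell viability in the single-dose screen, relative to plate controls; inactive = the rest.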", "data": [{"assay": "TRAIL-exposed caspase-8 expressing cell killing – NB7+C8 cells, ATPlite luminescence, TRAIL sensitizer project, primary screen (AID 624354)", "conditions": "at 10 µM, stronger effect = higher value", "values": [{"compound": "Clc1ccc(Nc2ccc3ccccc3n2)cc1", "inhibition (viability loss, TRAIL sensitization)": "22.5%"}, {"compound": "Cc1ccc(CS(=O)(=O)c2ncc(Cl)c(C(=O)Nc3nnc(C)s3)n2)cc1", "inhibition (viability loss, TRAIL sensitization)": "96.7% (active)"}, {"compound": "CCOc1ccc(S(=O)(=O)N2CCC(c3ccccc3)CC2)cc1C(=O)O", "inhibition (viability loss, TRAIL sensitization)": "-3.46%"}, {"compound": "CC(C)Oc1ccc(/C=C(\\NC(=O)/C=C/c2ccco2)C(=O)NCCc2nc3ccccc3[nH]2)cc1", "inhibition (viability loss, TRAIL sensitization)": "-11.3%"}, {"compound": "COc1cc(C(=O)N2CCOC23CCN(Cc2ccccc2)CC3)cc(OC)c1OC", "inhibition (viability loss, TRAIL sensitization)": "-0.803%"}, {"compound": "Cc1c(CNCCc2ccccc2)c(C(=O)O)c(C)n1-c1ccccc1", "inhibition (viability loss, TRAIL sensitization)": "-25.6%"}, {"compound": "COC(=O)c1ccc(C2C3=C(Nc4nnnn42)c2ccccc2OC3)cc1", "note": "(configuration not stated)", "inhibition (viability loss, TRAIL sensitization)": "-2.52%"}, {"compound": "CN(C(=O)CSc1cccc[n+]1[O-])C1CCCCC1", "inhibition (viability loss, TRAIL sensitization)": "9.54%"}, {"compound": "Cc1c(O)c(C)c2c(c1O)C(=O)C[C@@H](c1ccccc1)O2", "inhibition (viability loss, TRAIL sensitization)": "18.2%"}, {"compound": "C=CCN(CC=C)S(=O)(=O)c1ccc(C(=O)Nc2nc3c(s2)CCc2ccccc2-3)cc1", "inhibition (viability loss, TRAIL sensitization)": "28.5%"}, {"compound": "O=C(c1cc2ccccc2o1)N1CCN(c2cccc(C(F)(F)F)c2)CC1", "inhibition (viability loss, TRAIL sensitization)": "-2.4%"}, {"compound": "COC(=O)/C(=C\\Nc1ccccc1)NC(=O)c1ccc(Cl)cc1Cl", "inhibition (viability loss, TRAIL sensitization)": "10.1%"}, {"compound": "O=C(NCc1ccccc1)C1C(=O)N(Cc2ccccc2)C(=O)C1C1(O)CCCC1", "note": "(configuration not stated)", "inhibition (viability loss, TRAIL sensitization)": "-9.54%"}, {"compound": "COc1ccc(Oc2c(Cl)cnn(-c3ccccc3)c2=O)cc1", "inhibition (viability loss, TRAIL sensitization)": "89.7% (active)"}, {"compound": "CCOC(=O)c1sc(NC(=O)CSc2nc(O)c(Cc3ccccc3)c(=O)[nH]2)nc1C", "inhibition (viability loss, TRAIL sensitization)": "-1.62%"}, {"compound": "N#Cc1ccc(C(=O)Nc2nc(-c3cccs3)c(C(=O)C(F)(F)F)s2)cc1", "inhibition (viability loss, TRAIL sensitization)": "53.5% (active)"}, {"compound": "O=C(CNC(=O)C(c1ccccc1)c1ccccc1)N/N=C\\c1ccc2c(c1)OCO2", "inhibition (viability loss, TRAIL sensitization)": "9.36%"}, {"compound": "Cc1ccc(CNC(=O)Cn2cnc3c(NCc4ccccc4)ncnc32)o1", "inhibition (viability loss, TRAIL sensitization)": "20.3%"}, {"compound": "CSc1nnc(NC(=O)c2nc(S(=O)(=O)Cc3ccc(C)cc3)ncc2Cl)s1", "inhibition (viability loss, TRAIL sensitization)": "66.5% (active)"}, {"compound": "COc1cc(/C=N/N=C(\\N)c2nonc2N)cc(OC)c1OC", "inhibition (viability loss, TRAIL sensitization)": "36.5%"}, {"compound": "CCN1CCC2(CCN(Cc3cn[nH]c3-c3ccc(OC)c(F)c3)C2)C1", "note": "(configuration not stated)", "inhibition (viability loss, TRAIL sensitization)": "-3.56%"}, {"compound": "OC[C@@H]1CN(Cc2ccc(Cl)cc2)C[C@H](n2cnc3c(NCc4ccncc4)ncnc32)O1", "inhibition (viability loss, TRAIL sensitization)": "0.808%"}, {"compound": "CC[C@H](C)[C@@H](C(=O)N1CCNCC1)n1cc([C@@H](N)Cc2ccc(O)cc2)nn1", "inhibition (viability loss, TRAIL sensitization)": "-6.33%"}, {"compound": "O=C(CNC(=O)c1cc(=O)[nH]c2ccccc12)Nc1ccc(F)c(F)c1", "inhibition (viability loss, TRAIL sensitization)": "-6.89%"}, {"compound": "CC(CC(=O)N1CCN(c2ccccc2)CC1)S(=O)(=O)c1ccc2c(c1)NC(=O)CS2", "note": "(configuration not stated)", "inhibition (viability loss, TRAIL sensitization)": "23.3%"}, {"compound": "CCOc1ccc(N/C=C/C(=O)c2ccccc2)cc1", "inhibition (viability loss, TRAIL sensitization)": "66.6% (active)"}, {"compound": "O=C(CC1SC(=Nc2ccccc2F)N(CCN2CCOCC2)C1=O)Nc1ccc(F)cc1F", "note": "(configuration not stated)", "inhibition (viability loss, TRAIL sensitization)": "72.8% (active)"}, {"compound": "Cc1nc2nc[nH]n2c(=O)c1NC(=O)c1cccc(OCC(C)C)c1", "inhibition (viability loss, TRAIL sensitization)": "-7.44%"}, {"compound": "CN1C(=O)[C@H]2[C@@H](/C=C/c3ccccc3)N3C(=O)CN(Cc4ccc(-c5ccccc5)cc4)C(=O)[C@@]3(C)[C@H]2C1=O", "inhibition (viability loss, TRAIL sensitization)": "7.89%"}, {"compound": "Cc1ccc(CN2CCN(Cc3cccc(C)n3)CC2CCO)cc1", "note": "(configuration not stated)", "inhibition (viability loss, TRAIL sensitization)": "0.251%"}, {"compound": "CC1(C(=O)NCc2ccco2)Cc2c(-c3ccc4c(c3)OCO4)ccnc2O1", "note": "(configuration not stated)", "inhibition (viability loss, TRAIL sensitization)": "14.9%"}, {"compound": "Nc1c(-c2cccc(Cl)c2)cnn1-c1cccc([N+](=O)[O-])c1", "inhibition (viability loss, TRAIL sensitization)": "-1.5%"}, {"compound": "NC(c1csc(NC(=O)Nc2cccc(C(F)(F)F)c2)n1)C1CCCCC1", "note": "(configuration not stated)", "inhibition (viability loss, TRAIL sensitization)": "88.8% (active)"}, {"compound": "CSc1cc(C)[nH]c(=O)n1", "inhibition (viability loss, TRAIL sensitization)": "-4.86%"}, {"compound": "COc1ccc(CCNc2cc(N3CCN(C(=O)c4ccccc4OC)CC3)ccc2[N+](=O)[O-])cc1OC", "inhibition (viability loss, TRAIL sensitization)": "39.3%"}, {"compound": "Cc1cc(C)cc(OCC(=O)Nc2ccc(N3CCOCC3)cc2N2CCOCC2)c1", "inhibition (viability loss, TRAIL sensitization)": "6.27%"}, {"compound": "C=CCn1c(C)cc(C(=O)CN2C(=O)c3ccccc3C2=O)c1C", "inhibition (viability loss, TRAIL sensitization)": "52% (active)"}, {"compound": "COC(C)(C)[C@]12CC(O)(C(C)C)ON1[C@H]1CCCCC1N2O", "note": "(some centres not stated)", "inhibition (viability loss, TRAIL sensitization)": "-21.2%"}, {"compound": "CC(C)=CCC/C(C)=C/C(=O)O", "inhibition (viability loss, TRAIL sensitization)": "-7.95%"}, {"compound": "Cc1cc(=O)[nH]c(N/N=C/c2c(C)nn(-c3ccccc3Cl)c2Cl)n1", "inhibition (viability loss, TRAIL sensitization)": "-2.12%"}, {"compound": "COc1cc(/C=N/Nc2nn3cnnc3c3ccccc23)cc(OC)c1OC", "inhibition (viability loss, TRAIL sensitization)": "69.3% (active)"}, {"compound": "Cc1ccccc1CN1C(=O)CSCC1(C)C(=O)Nc1c(C)cccc1C", "note": "(configuration not stated)", "inhibition (viability loss, TRAIL sensitization)": "-13%"}, {"compound": "COc1ccc(N2CCN(C(=O)C3CCN(S(=O)(=O)c4ccc(C)cc4)CC3)CC2)cc1", "inhibition (viability loss, TRAIL sensitization)": "-4.63%"}, {"compound": "Cc1cccc(-n2ncc(Cl)c(Cl)c2=O)c1", "inhibition (viability loss, TRAIL sensitization)": "95.2% (active)"}, {"compound": "CCCCCc1c(-c2cccc(Br)c2)ncn1CCc1ccccc1OC", "inhibition (viability loss, TRAIL sensitization)": "23.2%"}, {"compound": "CCOCCCN(C(=O)Cn1nnc(-c2ccc(OC)c(OC)c2)n1)C(CC)C(=O)NC1CCCC1", "note": "(configuration not stated)", "inhibition (viability loss, TRAIL sensitization)": "-5.95%"}, {"compound": "Cc1ccc(-c2cc(C(=O)N/N=C/C=C/c3ccccc3)n[nH]2)o1", "inhibition (viability loss, TRAIL sensitization)": "0.486%"}]}]}
